Results: PubChem BioAssay (NCATS)
Results filed as inconclusive are left out. Where a call stands in place of a potency, no number is given. Calls of active or inactive are those of the source. Unless noted, calls come from the whole dose curve; as a rule, active = well fitted curve in the direction sought with a large enough effect; inconclusive = small, poorly fitted or top-dose-only effect, or another doubt; inactive = no such curve, though single readings can be large; an effect the other way counts as inactive or inconclusive.

Legend:
[1] = target: Thyrotropin-releasing hormone receptor (Homo sapiens) (UniProt P34981); assay: qHTS for Small Molecule Agonists and Allosteric Enhancers of Human TRH Receptor: Validation Screen for Agonists (AID 493127;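 active = calcium activation more than 3 SD above the typical response in the agonist read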;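 note: intracellular calcium rise by fluo-8 fluorescence before TRH EC20 addition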); conditions: TRH receptor agonist cell assay; at 2 µM; stronger effect = higher value
Thyrotropin-releasing hormone receptor (Homo sapiens), sequence (P34981 whole entry, looked up): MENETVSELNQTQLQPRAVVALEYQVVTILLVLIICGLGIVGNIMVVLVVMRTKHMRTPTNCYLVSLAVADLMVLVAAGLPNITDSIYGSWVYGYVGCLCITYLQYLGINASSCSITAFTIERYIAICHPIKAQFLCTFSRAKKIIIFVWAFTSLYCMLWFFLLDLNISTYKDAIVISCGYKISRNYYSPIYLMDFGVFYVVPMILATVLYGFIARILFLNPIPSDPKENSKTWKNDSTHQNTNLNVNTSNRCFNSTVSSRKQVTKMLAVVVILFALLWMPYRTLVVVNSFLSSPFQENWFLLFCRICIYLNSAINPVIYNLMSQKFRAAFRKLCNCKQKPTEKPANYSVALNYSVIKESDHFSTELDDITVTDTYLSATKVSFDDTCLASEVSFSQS
Summary of the method: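 TRHR-expressing cells were plated overnight in serum-containing medium, then loaded with fluo-8 calcium dye at room temperature for 30 min–1.5 h. After a 10 s baseline, compound was pin-transferred and calcium fluorescence (ex 480/em 530) read kinetically for agonist response.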

[2] = qHTS for Inhibitors of Cell Surface uPA Generation: Validation Assay (AID 493164); conditions: mouse cells, plasminogen activation; series mostly up to 38.3 µM;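 note: RAW 264.7 macrophage cells exposed to compound for 18 h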
Summary of the method: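 RAW 264.7, 4000 cells/well, o/n plating; cpd 7-pt 1:5 dilution 2.45 nM–38.3 uM final; 18 h, 37 C/5% CO2; ATP-Lite, 5 s luminescence exposure.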

[3] = target: Galactokinase (Homo sapiens) (UniProt P51570); assay: qHTS Validation Assay for Inhibitors of Human Galactokinase (GALK) (AID 493189); conditions: purified human GALK enzyme activity, qHTS 7-point titration; series mostly up to 57.5 µM
Galactokinase (Homo sapiens), sequence (P51570 whole entry, looked up): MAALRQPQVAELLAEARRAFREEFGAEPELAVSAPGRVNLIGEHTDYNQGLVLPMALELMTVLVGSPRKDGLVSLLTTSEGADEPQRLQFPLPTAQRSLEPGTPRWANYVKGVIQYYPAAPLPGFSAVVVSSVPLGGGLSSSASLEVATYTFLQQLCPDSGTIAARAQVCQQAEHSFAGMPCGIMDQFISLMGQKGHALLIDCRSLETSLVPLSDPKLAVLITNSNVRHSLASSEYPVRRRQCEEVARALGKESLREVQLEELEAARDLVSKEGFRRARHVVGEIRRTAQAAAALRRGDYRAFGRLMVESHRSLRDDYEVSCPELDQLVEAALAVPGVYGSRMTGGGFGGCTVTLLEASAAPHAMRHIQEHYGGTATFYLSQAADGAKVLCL
Summary of the method: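 Compounds were pin-transferred into ATP buffer, then GALK-galactose mix was added (final 5 nM enzyme, 100 uM galactose, 35 uM ATP). After 1 h at room temperature, remaining ATP was measured luminescently.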

[4] = target: Peptidyl-prolyl cis-trans isomerase NIMA-interacting 1 (Homo sapiens) (UniProt Q13526); assay: qHTS Validation Assay to Find Inhibitors of Pin1 (AID 504536; active = well fitted inhibition curve with a large enough effect in the polarisation, with a control signal flat, not every such curve was filed as active; the % refers to the polarisation); conditions: Pin1 fluorescence polarization peptide binding assay; series mostly up to 57.5 µM
Peptidyl-prolyl cis-trans isomerase NIMA-interacting 1 (Homo sapiens), sequence (Q13526 whole entry, looked up): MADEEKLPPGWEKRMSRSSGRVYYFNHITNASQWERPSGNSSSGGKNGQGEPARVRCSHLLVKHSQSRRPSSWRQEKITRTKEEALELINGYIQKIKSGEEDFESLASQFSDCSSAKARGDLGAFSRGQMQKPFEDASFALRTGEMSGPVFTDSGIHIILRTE
Summary of the method: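 Fluorescence polarization competition: compounds (titration) displace HiFluor-488-labeled Pin1-1b peptide from Pin1 (0.3 uM final) in pH 7.5 HEPES buffer with DTT, 10 min at room temperature; %Activity normalized to no-enzyme wells, curves fitted.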

[5] = target: Phosphoglycerate kinase, glycosomal (Trypanosoma brucei brucei) (UniProt P07378); assay: qHTS Validation Assay to Find Inhibitors of Phosphoglycerate Kinase (AID 504547); conditions: enzymatic PGK inhibition, coupled luminescence read-out; series mostly up to 57.5 µM
Phosphoglycerate kinase, glycosomal (Trypanosoma brucei brucei), sequence (P07378 whole entry, looked up): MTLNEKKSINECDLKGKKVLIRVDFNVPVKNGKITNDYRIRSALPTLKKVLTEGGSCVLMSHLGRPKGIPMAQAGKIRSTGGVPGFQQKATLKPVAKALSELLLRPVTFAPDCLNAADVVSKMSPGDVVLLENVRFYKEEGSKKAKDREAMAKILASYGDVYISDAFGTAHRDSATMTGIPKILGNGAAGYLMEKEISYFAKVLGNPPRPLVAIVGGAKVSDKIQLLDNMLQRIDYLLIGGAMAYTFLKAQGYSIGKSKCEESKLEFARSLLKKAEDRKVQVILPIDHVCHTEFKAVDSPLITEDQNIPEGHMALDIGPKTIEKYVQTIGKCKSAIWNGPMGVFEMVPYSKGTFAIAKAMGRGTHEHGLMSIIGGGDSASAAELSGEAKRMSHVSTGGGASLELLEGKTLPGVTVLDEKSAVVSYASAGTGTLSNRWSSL
Summary of the method: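 PGK activity was coupled to GAPDH (100nM final), which generates the unstable substrate 1,3-bisphosphoglycerate in-well. Reactions ran 60 minutes at room temperature in 100mM TEA pH 7.6, 5mM MgCl2, 0.01% Tween-20, then Kinase-Glo Plus luminescence was read.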

[6] = target: phosphoglycerate mutase (Leishmania major) (UniProt Q4Q090); assay: qHTS Validation Assay to Find Inhibitors of Phosphoglycerate Mutase (AID 504548); conditions: biochemical enzyme activity; series mostly up to 57.5 µM
phosphoglycerate mutase (Leishmania major), sequence (Q4Q090 1-553): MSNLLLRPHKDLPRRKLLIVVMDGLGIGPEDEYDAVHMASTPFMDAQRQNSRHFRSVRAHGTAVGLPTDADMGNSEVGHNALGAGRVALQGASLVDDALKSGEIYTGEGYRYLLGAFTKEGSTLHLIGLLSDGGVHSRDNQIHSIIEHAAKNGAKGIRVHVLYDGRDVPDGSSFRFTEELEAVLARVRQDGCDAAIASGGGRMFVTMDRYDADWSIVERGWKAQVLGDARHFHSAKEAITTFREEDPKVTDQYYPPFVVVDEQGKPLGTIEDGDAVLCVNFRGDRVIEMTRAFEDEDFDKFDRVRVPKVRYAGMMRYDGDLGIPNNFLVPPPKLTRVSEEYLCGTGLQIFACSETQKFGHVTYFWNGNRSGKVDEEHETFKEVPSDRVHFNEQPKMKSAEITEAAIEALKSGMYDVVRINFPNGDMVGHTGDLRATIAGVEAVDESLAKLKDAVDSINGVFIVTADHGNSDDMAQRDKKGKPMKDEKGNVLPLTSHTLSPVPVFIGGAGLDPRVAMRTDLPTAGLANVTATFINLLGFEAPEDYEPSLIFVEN
Summary of the method: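 Lm PGAM 1.25nM final; 100 mM TEA pH 7.6, 5 mM MgCl2, 0.01% Tween-20; 45 min RT; Kinase-GloPlus, 10 min; end-point luminescence. Enzyme-free wells as negative controls.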

[7] = Nrf2 qHTS screen for inhibitors: Validation (AID 493153; active = well fitted inhibition curve with a large enough effect in the main read-out, with a control signal flat, not every such curve was filed as active); conditions: A549 ARE-Fluc reporter, 18-24 h; Potency: luciferase luminescence; viability change: measured here: cytotoxicity max response; luciferase luminescence, at 46.1 µM (top of the series)
Summary of the method: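 A549 cells carrying an ARE-driven firefly luciferase reporter, in 5% FBS OPTI-MEM, were treated with compounds in concentration-response for 18-24 h at 37°C. Viability was read by CellTiter-Fluor fluorescence, then Nrf2 activity by luciferase luminescence.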

[8] = target: Ubiquitin carboxyl-terminal hydrolase 1 (Homo sapiens) (UniProt O94782); assay: Inhibitors of USP1/UAF1: Pilot qHTS (AID 504865); conditions: purified USP1/UAF1, Ub-rhodamine cleavage fluorescence; series mostly up to 114 µM;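 note: rhodamine fluorescence freed from ubiquitin-rhodamine substrate followed over time; top concentration of the series differs between compounds; nearly all actives have a fitted effect of over 35% in size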
Ubiquitin carboxyl-terminal hydrolase 1 (Homo sapiens), sequence (O94782 whole entry, looked up): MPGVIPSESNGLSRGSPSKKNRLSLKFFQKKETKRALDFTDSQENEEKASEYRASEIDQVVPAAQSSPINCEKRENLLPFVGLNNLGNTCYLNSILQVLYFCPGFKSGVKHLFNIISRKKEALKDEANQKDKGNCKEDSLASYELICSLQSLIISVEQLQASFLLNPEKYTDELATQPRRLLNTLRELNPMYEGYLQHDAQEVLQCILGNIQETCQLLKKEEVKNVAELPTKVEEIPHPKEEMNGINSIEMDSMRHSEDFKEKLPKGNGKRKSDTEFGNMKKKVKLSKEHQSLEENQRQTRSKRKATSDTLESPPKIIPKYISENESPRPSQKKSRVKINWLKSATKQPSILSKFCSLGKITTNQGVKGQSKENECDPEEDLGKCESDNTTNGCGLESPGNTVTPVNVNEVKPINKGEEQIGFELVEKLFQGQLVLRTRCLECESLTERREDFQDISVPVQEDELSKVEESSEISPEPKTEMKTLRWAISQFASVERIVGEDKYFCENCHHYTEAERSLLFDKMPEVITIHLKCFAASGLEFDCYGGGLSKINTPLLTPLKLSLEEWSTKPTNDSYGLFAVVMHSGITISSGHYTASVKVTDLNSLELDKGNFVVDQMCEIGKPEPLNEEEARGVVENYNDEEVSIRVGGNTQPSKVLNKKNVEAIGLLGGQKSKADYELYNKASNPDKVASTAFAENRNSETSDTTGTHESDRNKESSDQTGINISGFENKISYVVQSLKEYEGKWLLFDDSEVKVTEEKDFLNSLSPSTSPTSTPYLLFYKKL
Summary of the method: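 Kinetic fluorescence assay: 1nM USP1/UAF1, 15 min compound preincubation, then 150nM Ub-Rho; 480/540 nm.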

[9] = qHTS for Inhibitors of ATXN expression: Validation of Cytotoxic Assay (AID 588349); conditions: cytotoxicity counter-screen for ATXN expression inhibitors, cell viability; series mostly up to 57.1 µM
Summary of the method: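 HEK293 cells were dosed with titrated compounds for 72 hr at 37 degrees C. Viability was read by CellTiter Glo luminescence, with intracellular ATP as the marker of cell survival.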

[10] = qHTS for Inhibitors of ATXN expression: Validation (AID 588378); conditions: cell-based ATXN2 expression reporter assay, luminescence; series mostly up to 57.1 µM; note: nearly all actives have a fitted effect of over 75% in size
Summary of the method: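 Validation of ATXN2 expression inhibitors uses a cell-based luciferase fusion reporter in HEK293 cells, with 24 h compound exposure and paired viability (fluorescence) and reporter (luminescence) end-point reads.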

## CN(C)c1cc2c(Nc3ccc4c(cnn4Cc4ccccc4)c3)ncnc2cn1
[1]
  activation: 2.12% (inactive)
[2]
  outcome: inactive
[3]
  outcome: inactive
[4]
  outcome: inactive
[5]
  outcome: inactive
[6]
  outcome: inactive

## CC(C)N(CCC(=O)c1ccc2ccccc2c1)Cc1ccccc1
[1]
  activation: 3.12% (inactive)
[7]
  Potency: inactive
  viability change: -0.356%
[2]
  outcome: inactive
[3]
  outcome: inactive
[4]
  outcome: inactive
[5]
  outcome: inactive

## CCN(CC)CCNC(=O)c1ccc(NS(C)(=O)=O)cc1
[7]
  Potency: inactive
  viability change: 5.75%
[2]
  outcome: inactive
[4]
  outcome: inactive
[5]
  outcome: inactive
[6]
  outcome: inactive
[8]
  Potency: inactive
[9]
  outcome: inactive
[10]
  Potency: inactive

## Cc1ccc(O)cc1
[8]
  Potency: inactive

## C[N+](C)(C)CCO
[7]
  Potency: inactive
  viability change: -3.89%
[2]
  outcome: inactive
[3]
  outcome: inactive
[4]
  outcome: inactive
[5]
  outcome: inactive
[6]
  outcome: inactive
[8]
  Potency: inactive
[9]
  outcome: inactive
[10]
  Potency: inactive

## Brc1ccc([C@H]2CN3CCSC3=N2)cc1
[1]
  activation: -2.94% (inactive)
[7]
  Potency: inactive
  viability change: -0.405%
[2]
  outcome: inactive
[3]
  outcome: inactive
[5]
  outcome: inactive
[6]
  outcome: inactive
[8]
  Potency: inactive
[9]
  outcome: inactive
[10]
  Potency: inactive

## C[C@]12CCC(=O)C=C1CC[C@@H]1[C@@H]2[C@@H](O)C[C@@]2(C)[C@H]1CC[C@]2(O)C(=O)COC(=O)CCC(=O)O
[1]
  activation: -0.0625% (inactive)
[3]
  outcome: inactive

## C1N2CN3CN1CN(C2)C3
[8]
  Potency: inactive

## COC(=O)C1=CO[C@@H](O)[C@@H]2C(CO)=CC[C@H]12
[7]
  Potency: inactive
  viability change: -6.84%
[2]
  outcome: inactive
[4]
  outcome: inactive
[5]
  outcome: inactive
[6]
  outcome: inactive
[8]
  Potency: inactive
[9]
  outcome: inactive
[10]
  Potency: inactive

## Cc1ncc(CO)c(CO)c1O
[8]
  Potency: inactive

## COc1cccc2c1[C@@H]1CN(CCCCn3c(=O)[nH]c4c(sc5ncc(-c6ccccc6)nc54)c3=O)C[C@@H]1CO2
[1]
  activation: 0.5% (inactive)
[2]
  outcome: inactive
[3]
  outcome: inactive
[4]
  outcome: inactive
[5]
  outcome: inactive
[6]
  outcome: inactive
[8]
  Potency: inactive
